PubChem BioAssay (Tox21)
Where “and” joins values, the source holds several entries; their conditions need not be identical. Equal entries are not always repeated. Results filed as inconclusive are left out. Calls of active or inactive are those of the source. Unless noted, calls follow the shape of the dose curve; as a rule, active = well fitted curve in the direction sought with a large enough effect in the repeat runs; inconclusive = weak or mixed curves; inactive = no such curve, though single readings can be large; an effect the other way counts as inactive or inconclusive.

Key:
[1] = qHTS assay to identify small molecule antagonists of the estrogen related receptor (ERR) signaling pathway from Tox21 library - cell viability counter screen (AID 1224834); also: nearly all actives have a fitted effect of over 30% in size
Method in brief: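 Counter screen run in ERR cells (2,000 cells/well): cells pre-incubated 6 h, then treated with compounds for 17.5 h at 37 C. Fluorescence was read 30 min after CellTiter-Fluor addition.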

[2] = target: Luciferin 4-monooxygenase (Photinus pyralis) (UniProt P08659); experiment: qHTS assay to identify small molecule inhibitors of firefly luciferase (AID 1224835); also: nearly all actives have a fitted effect of over 25% in size; also: potency is read from the fitted curve at half-maximal effect
Sequence of Luciferin 4-monooxygenase (Photinus pyralis) (P08659 whole entry, looked up): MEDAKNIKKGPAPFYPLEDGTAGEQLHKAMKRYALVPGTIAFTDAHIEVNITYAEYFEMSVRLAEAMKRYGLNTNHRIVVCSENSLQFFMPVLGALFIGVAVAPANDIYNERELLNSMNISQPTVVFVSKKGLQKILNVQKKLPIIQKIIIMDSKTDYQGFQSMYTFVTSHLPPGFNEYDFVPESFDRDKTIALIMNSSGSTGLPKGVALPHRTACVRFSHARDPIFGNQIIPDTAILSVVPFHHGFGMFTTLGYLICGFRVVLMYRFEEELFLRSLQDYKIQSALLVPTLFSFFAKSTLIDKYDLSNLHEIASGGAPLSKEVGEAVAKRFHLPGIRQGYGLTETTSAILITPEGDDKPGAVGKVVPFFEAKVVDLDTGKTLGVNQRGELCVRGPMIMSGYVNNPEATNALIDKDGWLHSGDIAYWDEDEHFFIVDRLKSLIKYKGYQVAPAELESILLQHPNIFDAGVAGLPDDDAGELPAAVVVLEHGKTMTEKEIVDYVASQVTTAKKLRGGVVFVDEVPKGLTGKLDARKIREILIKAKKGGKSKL
Method in brief: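 Quantitative HTS format; KM concentrations of both substrates. Purified P. pyralis FLuc activity quantified from luminescence images.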

[3] = qHTS assay to identify small molecule agonists of the constitutive androstane receptor (CAR) signaling pathway - cell viability counter screen (AID 1224836); also: nearly all actives have a fitted effect of over 45% in size
Method in brief: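 23 h treatment, 37 C, 5% CO2. Cell line: HepG2 stably expressing hCAR with a CYP2B6-2.2kb construct. Co-treatment: PK11195, 0.75 uM final. Read-out: CellTiter-Fluor fluorescence intensity.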

[4] = qHTS assay to identify small molecule antagonists of the constitutive androstane receptor (CAR) signaling pathway - cell viability counter screen (AID 1224837); also: nearly all actives have a fitted effect of over 45% in size
Method in brief: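 CITCO at 50 nM final was added alongside compounds (15 concentrations) to double-stable hCAR/CYP2B6-2.2kb HepG2 cells. Following 23 hr at 37 C, cell viability was quantified by CellTiter-Fluor fluorescence intensity.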

[5] = target: Nuclear receptor subfamily 1 group I member 3 (Homo sapiens) (UniProt Q14994); experiment: qHTS assay to identify small molecule antagonists of the constitutive androstane receptor (CAR) signaling pathway (AID 1224838); also: nearly all actives have a fitted effect of over 40% in size
Sequence of Nuclear receptor subfamily 1 group I member 3 (Homo sapiens) (Q14994 whole entry, looked up): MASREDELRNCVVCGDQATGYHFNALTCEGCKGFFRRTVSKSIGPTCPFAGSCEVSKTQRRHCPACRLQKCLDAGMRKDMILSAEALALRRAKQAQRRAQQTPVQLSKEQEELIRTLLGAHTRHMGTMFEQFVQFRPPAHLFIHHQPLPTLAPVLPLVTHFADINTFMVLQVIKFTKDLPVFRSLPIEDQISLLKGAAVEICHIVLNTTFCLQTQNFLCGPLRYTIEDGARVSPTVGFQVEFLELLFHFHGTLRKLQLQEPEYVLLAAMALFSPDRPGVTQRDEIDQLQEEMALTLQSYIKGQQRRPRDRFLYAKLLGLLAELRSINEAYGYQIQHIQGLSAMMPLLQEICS
Method in brief: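 Inhibition of CITCO-driven (50 nM final) CYP2B6 reporter expression is measured in HepG2 cells stably carrying hCAR. Fifteen compound concentrations are applied for 24 h at 37 C, followed by luciferase luminescence.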

[6] = target: Nuclear receptor subfamily 1 group I member 3 (Homo sapiens) (UniProt Q14994); experiment: qHTS assay to identify small molecule agonists of the constitutive androstane receptor (CAR) signaling pathway (AID 1224839); also: nearly all actives have a fitted effect of over 15% in size; also: potency is read from the fitted curve at half-maximal effect
Method in brief: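 Compounds tested at 15 concentrations on HepG2 cells stably harbouring hCAR and CYP2B6-2.2kb reporter constructs, co-treated with PK11195 (0.75 uM final), 24 h at 37 C; luminescent reporter signal quantified.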

[7] = qHTS assay to identify small molecule antagonists of the estrogen related receptor signaling pathway with the pleiotropic PPARgamma coactivator (PGC) from Tox21 10K library - cell viability counter screen (AID 1224840; active = well fitted cell-killing curve with a large enough effect in the repeat runs, not every such curve was filed as active; also: nearly all actives have a fitted effect of over 40% in size)
Method in brief: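 Readout: fluorescence intensity from CellTiter-Fluor after 30 min at 37 C/5% CO2. Preceded by 17.5 h treatment of PGC/ERR cells with DMSO-dissolved compounds, added 6 h post-seeding.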

[8] = qHTS assay to identify small molecule agonists of the hypoxia (HIF-1) signaling pathway - cell viability counter screen (AID 1224844; calls by dose curve; also: nearly all actives have a fitted effect of over 50% in size)
Method in brief: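 In this counter screen, HRE-bla ME-180 cell viability after 17 hrs of compound exposure at 37C was read by CellTiter-Glo luminescence, multiplexed with the beta-lactamase reporter measurement.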

[9] = qHTS assay to identify small molecule agonists of H2AX (AID 1224845; active = well fitted activation curve with a large enough effect in the signal ratio in the repeat runs, not every such curve was filed as active; the % refers to the signal ratio)
Method in brief: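 Wild-type CHO-K1 cells plated overnight, then exposed 3 hr at 37C to compounds at 15 concentrations (0.76% DMSO). Lysed, then HTRF anti-pH2AX(S139)-cryptate/anti-H2AX-d2 detection after 24 hr at room temperature; emissions 665 and 620 nm.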

[10] = qHTS assay to identify small molecule agonists of H2AX - cell viability counter screen (AID 1224847; calls by dose curve; also: top concentration of the series differs between compounds; nearly all actives have a fitted effect of over 30% in size)
Method in brief: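 Compounds tested at 15 concentrations were incubated 3 hr at 37C with wild-type CHO-K1 cells; cellular ATP-based luminescence (CellTiter-Glo) indicated viability.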

[11] = qHTS RealTime-Glo MT Cell Viability Assay in HepG2 cells - 24 hour (AID 1224867); also: nearly all actives have a fitted effect of over 50% in size
Method in brief: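 Cell number in HepG2 cultures estimated from NanoLuc luminescence generated by metabolic reduction of a prosubstrate by living cells. The homogeneous, nonlytic format allowed repeated reads at 0, 8, 16, 24, 32 and 40 h of compound exposure.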

[12] = qHTS RealTime-Glo MT Cell Viability Assay in HEK293 cells - 32 hour (AID 1224868); also: nearly all actives have a fitted effect of over 50% in size; also: potency is read from the fitted curve at half-maximal effect
Method in brief: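 Homogeneous bioluminescent viability format in HEK293 cells (600 cells/well). Following 5 h at 37 C/5% CO2, 23 nL compound was pintooled; the signal was measured repeatedly during 40 h incubation.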

[13] = target: Thyrotropin receptor (Homo sapiens) (UniProt P16473); experiment: qHTS assay to identify small molecule agonists of the thyroid stimulating hormone receptor (TSHR) signaling pathway (AID 1224843; calls by dose curve; also: nearly all actives have a fitted effect of over 45% in size)
Sequence of Thyrotropin receptor (Homo sapiens) (P16473 whole entry, looked up): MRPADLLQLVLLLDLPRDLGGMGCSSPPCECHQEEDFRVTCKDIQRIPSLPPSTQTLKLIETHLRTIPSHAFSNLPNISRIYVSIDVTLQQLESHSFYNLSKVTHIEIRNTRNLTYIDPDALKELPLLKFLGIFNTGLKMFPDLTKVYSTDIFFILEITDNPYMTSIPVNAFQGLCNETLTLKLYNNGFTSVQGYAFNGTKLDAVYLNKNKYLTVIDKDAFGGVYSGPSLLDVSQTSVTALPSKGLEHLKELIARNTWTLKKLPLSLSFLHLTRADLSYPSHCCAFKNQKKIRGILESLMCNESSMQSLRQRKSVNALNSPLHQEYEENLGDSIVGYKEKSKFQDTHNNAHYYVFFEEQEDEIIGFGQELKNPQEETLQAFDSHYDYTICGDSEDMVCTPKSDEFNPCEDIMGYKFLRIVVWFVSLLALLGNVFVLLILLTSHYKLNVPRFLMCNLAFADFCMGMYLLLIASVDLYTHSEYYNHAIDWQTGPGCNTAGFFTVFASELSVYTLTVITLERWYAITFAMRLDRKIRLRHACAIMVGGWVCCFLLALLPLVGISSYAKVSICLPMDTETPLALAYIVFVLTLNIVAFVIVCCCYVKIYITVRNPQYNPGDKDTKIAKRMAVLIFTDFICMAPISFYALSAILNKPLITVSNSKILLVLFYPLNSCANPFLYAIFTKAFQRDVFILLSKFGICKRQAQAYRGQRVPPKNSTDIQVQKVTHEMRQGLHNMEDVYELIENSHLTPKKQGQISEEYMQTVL
Method in brief: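 Using 15 concentrations per compound in triplicate, cAMP production was monitored in TSHR-HEK293 cells after 30 min compound incubation at RT; HTRF reagents followed, with fluorescence intensity recorded after 1 h.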

[14] = qHTS assay to identify small molecule agonists of the hypoxia (HIF-1) signaling pathway (AID 1224846; active = well fitted activation curve with a large enough effect in the signal ratio in the repeat runs, not every such curve was filed as active; the % refers to the signal ratio)
Method in brief: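 ME-180 HRE-bla reporter cells; compounds in DMSO, 17 h at 37C; read-out beta-lactamase via CCF4-AM FRET.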

[15] = qHTS assay to identify small molecule antagonists of the estrogen related receptor signaling pathway with the pleiotropic PPARgamma coactivator (PGC) from Tox21 10K library (AID 1224841; call rule not given here; also: actives are mostly falling curves and most rising ones were filed inactive; nearly all actives have a fitted effect of over 50% in size; also: potency is read from the fitted curve at half-maximal effect)
Method in brief: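 One-Glo luminescence, measured after half an hour at room temperature, quantified reporter output of PGC/ERR cells. These had been plated at 2,000 per well, incubated 6 h, dosed with compounds in DMSO, then kept 18 h at 37 C.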

[16] = qHTS assay to identify small molecule agonists of the estrogen related receptor signaling pathway with the pleiotropic PPARgamma coactivator (PGC) from Tox21 10K library (AID 1224842); also: nearly all actives have a fitted effect of over 15% in size
Method in brief: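 PGC/ERR reporter cells (NTP line) were seeded 2,000 per well, rested 6 h at 37 C/5% CO2, then pin-dosed with compounds in DMSO for 18 h at 37 C; luciferase read by One-Glo luminescence after 30 min at room temperature.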

[17] = A CellTox Green Cytotoxicity Assay to monitor cytotoxicity in HEK293 cells - 0 hour (AID 1224869); also: nearly all actives have a fitted effect of over 50% in size
Method in brief: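 Real-time, in one plate: 600 HEK293 cells/well with dead-cell DNA dye, pinned compound after 5 h, 37 C incubation over 40 h; viable cells give no appreciable fluorescence.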

[18] = qHTS assay to identify small molecule agonists of the estrogen related receptor (ERR) signaling pathway from Tox21 library (AID 1224849; calls by dose curve; also: nearly all actives have a fitted effect of over 15% in size); settings: ERR reporter cell line, ONE-Glo luciferase, 18 h; at 92.4 µM (top of the series)
Method in brief: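 Luciferase activity in ERR pathway reporter cells served as the agonist readout; exposure lasted 18 h at 37 C, with ONE-Glo detection after 30 min at room temperature.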

[19] = qHTS assay to identify small molecule agonists of the estrogen related receptor signaling pathway with the pleiotropic PPARgamma coactivator (PGC) (AID 1224823)
Method in brief: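 Luminescence readout (One-Glo, 30 min RT) from PGC/ERR cell line treated 18 h at 37 C with pin-tool-delivered DMSO compound solutions; cells plated 6 h before dosing. Quantitative HTS format.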
% is scaled to controls: 0 for no effect and ±100 for the full control effect.

CS(=O)(=O)c1ccc([C@@H](O)[C@@H](CO)NC(=O)C(Cl)Cl)cc1
inactive: Potency [1] | Potency [2] | Potency [3] | Potency [4] | Potency [5] | Potency [6] | Potency [7] | Potency [8] | Potency [9] | Potency [10] | Potency [11] | Potency [12]

NCc1cccc(CN)c1
inactive: Potency [1] | Potency [2] | Potency [3] | Potency [4] | Potency [5] | Potency [6] | Potency [7] | Potency [13] | Potency [8] | Potency [9] | outcome [14] | Potency [10] | Potency [12]

O=C1O[C@H](CO)[C@@H](O)[C@H](O)[C@H]1O
inactive: Potency [1] | Potency [2] | Potency [3] | Potency [4] | Potency [5] | Potency [6] | Potency [7] | Potency [15] | Potency [16] | Potency [13] | Potency [8] | Potency [9] | outcome [14] | Potency [10] | Potency [11] | Potency [12] | Potency [17]

CCCCCCCCC
inactive: Potency [1] | Potency [2] | Potency [3] | Potency [4] | Potency [5] | Potency [6] | Potency [7] | Potency [13] | Potency [8] | Potency [9] | outcome [14] | Potency [11] | Potency [12] | Potency [17]

O=S(=O)(Oc1ccc(Cl)cc1Cl)c1ccccc1
inactive: Potency [1] | Potency [3] | Potency [4] | Potency [5] | Potency [7] | Potency [15] | Potency [13] | Potency [9] | outcome [14] | activity change, positive = activation [18] -20% and 8.74% | Potency [11] | Potency [12] | Potency [17]
active: Potency [2] 79.6 µM | Potency [6] 15.6 µM and 48.6 µM

C[C@@H](O)[C@H]1C(=O)N2C(C(=O)O)=C(S[C@@H]3CN[C@H](C(=O)N(C)C)C3)[C@H](C)[C@H]12
inactive: Potency [1] | Potency [2] | Potency [3] | Potency [4] | Potency [5] | Potency [6] | Potency [7] | Potency [15] | Potency [16] | Potency [13] | Potency [9] | Potency [10] | Potency [12] | Potency [17]

CCCCCCOC(C)=O
inactive: Potency [1] | Potency [2] | Potency [3] | Potency [4] | Potency [5] | Potency [6] | Potency [7] | Potency [15] | Potency [16] | Potency [13] | Potency [9] | outcome [14] | Potency [10] | Potency [12] | Potency [17]

C[C@@H]1O[C@@H](OC[C@H]2O[C@@H](Oc3c(-c4ccc(O)c(O)c4)oc4cc(O)cc(O)c4c3=O)[C@H](O)[C@@H](O)[C@@H]2O)[C@H](O)[C@H](O)[C@H]1O
inactive: Potency [1] | Potency [2] | Potency [3] | Potency [4] | Potency [5] | Potency [6] | Potency [7] | Potency [13] | Potency [8] | outcome [14] | Potency [10] | Potency [11] | Potency [12]

CC#C[C@]1(O)CC[C@H]2[C@@H]3CCC4=CC(=O)CCC4=C3[C@@H](c3ccc(N(C)C)cc3)C[C@@]21C
inactive: Potency [19] | Potency [2] | Potency [5] | Potency [6] | Potency [7] | Potency [16] | Potency [13] | Potency [8] | outcome [14] | Potency [10] | Potency [11] | Potency [17]
active: Potency [15] 21.7 µM and 29.8 µM | Potency [12] 49 µM
